The text below walks through data of article PMC7862700, “An all-to-all approach to the identification of sequence-specific readers for epigenetic DNA modifications on cytosine”.

Holding throughout (assay): DAPPL (digital affinity profiling via proximity ligation, sequencing); 10 mM Tris-HCl pH 7.5, 50 mM NaCl, 1 mM DTT, 4% glycerol, room temperature, 30 min; GST-TFs on glutathione beads, 16-mer random dsDNA library, 0.1% formaldehyde crosslink after washing; high values mean tight binding
What all share (conditions): protein: recombinant; tags: N-terminal GST; dsDNA, one strand shown

One assay addresses T1, ELK1 (Homo sapiens, UniProt P19419 1-428).
T1 sequence: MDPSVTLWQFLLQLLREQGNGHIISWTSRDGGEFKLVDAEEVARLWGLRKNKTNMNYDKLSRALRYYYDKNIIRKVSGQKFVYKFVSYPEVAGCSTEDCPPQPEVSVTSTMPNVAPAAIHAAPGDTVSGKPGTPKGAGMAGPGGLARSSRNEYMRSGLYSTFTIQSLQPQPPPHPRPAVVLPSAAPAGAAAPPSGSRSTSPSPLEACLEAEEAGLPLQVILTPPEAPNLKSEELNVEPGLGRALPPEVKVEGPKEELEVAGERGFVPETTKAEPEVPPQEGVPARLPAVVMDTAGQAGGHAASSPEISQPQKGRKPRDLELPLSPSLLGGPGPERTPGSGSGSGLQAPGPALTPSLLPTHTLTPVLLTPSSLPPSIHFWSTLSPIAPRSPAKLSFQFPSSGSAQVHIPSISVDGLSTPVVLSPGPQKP
In short, it runs like this: (§1)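 Sequencing on an Illumina NextSeq500 followed washing, crosslinking with 0.1% formaldehyde, proximity ligation (BsaI/T4 ligase, 1 h, 37 °C) and PCR amplification of pools that had been incubated for 30 min at room temperature with 200 nmole of a random double-stranded 16-mer DNA library in Tris/NaCl/DTT/glycerol buffer. Each pool held DNA-barcoded human transcription factors, expressed in yeast as GST fusions and captured on glutathione beads, plus a tag-only sample. Binding signal is a hexamer's read frequency for a factor divided by its frequency in the tag-only sample.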

A further assay deals with T2, GABPA (Homo sapiens, UniProt Q06546 1-454).
T2 sequence: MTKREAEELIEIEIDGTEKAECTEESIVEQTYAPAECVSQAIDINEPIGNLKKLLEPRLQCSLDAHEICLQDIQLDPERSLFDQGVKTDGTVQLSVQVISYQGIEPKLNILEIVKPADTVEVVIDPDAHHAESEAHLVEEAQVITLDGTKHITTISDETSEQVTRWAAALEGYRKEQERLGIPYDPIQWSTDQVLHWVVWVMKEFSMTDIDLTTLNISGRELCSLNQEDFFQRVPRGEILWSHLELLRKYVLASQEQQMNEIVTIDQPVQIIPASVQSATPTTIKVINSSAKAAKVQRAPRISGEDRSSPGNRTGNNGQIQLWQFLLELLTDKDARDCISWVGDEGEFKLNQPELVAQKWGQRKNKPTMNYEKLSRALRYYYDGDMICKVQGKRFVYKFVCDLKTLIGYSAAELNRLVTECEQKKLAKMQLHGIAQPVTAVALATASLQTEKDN
In short, it runs like this: as §1

The target of another assay is T3, ERG (Homo sapiens, UniProt P11308 1-479).
T3 sequence: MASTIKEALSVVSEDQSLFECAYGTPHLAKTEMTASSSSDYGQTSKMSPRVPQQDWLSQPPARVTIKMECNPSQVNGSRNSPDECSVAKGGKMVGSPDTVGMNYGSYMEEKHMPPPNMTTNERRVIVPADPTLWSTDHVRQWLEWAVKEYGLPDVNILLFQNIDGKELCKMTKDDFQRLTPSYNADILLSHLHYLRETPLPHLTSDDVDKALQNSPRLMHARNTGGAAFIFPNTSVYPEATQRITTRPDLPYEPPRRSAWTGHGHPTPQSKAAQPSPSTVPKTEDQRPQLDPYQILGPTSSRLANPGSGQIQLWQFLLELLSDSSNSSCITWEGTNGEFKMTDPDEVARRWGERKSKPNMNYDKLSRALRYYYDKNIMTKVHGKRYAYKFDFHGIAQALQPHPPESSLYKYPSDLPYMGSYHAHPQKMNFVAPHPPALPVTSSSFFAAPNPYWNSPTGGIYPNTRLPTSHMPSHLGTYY
In short, it runs like this:
as §1

The next assay deals with ELF1 (Homo sapiens, UniProt P32519 1-619). In short, it runs like this:
as §1

For the next assay, the target named is T4, EHF (Homo sapiens, UniProt Q9NZC4 1-300).
T4 sequence: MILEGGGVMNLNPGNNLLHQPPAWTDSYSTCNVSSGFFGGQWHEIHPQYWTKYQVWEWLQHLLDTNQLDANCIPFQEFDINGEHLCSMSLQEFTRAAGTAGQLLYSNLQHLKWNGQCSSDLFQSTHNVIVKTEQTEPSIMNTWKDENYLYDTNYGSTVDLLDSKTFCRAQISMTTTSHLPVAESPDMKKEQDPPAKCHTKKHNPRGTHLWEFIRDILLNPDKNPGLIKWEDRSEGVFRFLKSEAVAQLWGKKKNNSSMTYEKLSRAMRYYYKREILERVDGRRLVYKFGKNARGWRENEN
In short, it runs like this: as §1

The target of the next assay is T5, ELK3 (Homo sapiens, UniProt P41970 1-407).
T5 sequence: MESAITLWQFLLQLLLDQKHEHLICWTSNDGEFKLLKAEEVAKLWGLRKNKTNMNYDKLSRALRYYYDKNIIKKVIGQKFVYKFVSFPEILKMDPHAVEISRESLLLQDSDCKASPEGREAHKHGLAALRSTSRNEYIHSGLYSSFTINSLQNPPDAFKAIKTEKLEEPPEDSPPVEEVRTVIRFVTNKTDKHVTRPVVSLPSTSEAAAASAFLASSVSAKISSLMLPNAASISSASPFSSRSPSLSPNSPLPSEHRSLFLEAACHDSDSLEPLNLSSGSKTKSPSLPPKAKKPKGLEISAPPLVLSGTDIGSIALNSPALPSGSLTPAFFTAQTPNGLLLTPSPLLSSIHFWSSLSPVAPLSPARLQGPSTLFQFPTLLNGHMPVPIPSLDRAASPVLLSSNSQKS
In short, it runs like this:
as §1

The target in a further assay is ETV5 (Homo sapiens, UniProt P41161 1-510). The method, boiled down: as §1
The next assay deals with T6, SPIC (Homo sapiens, UniProt Q8N5J4 1-248).
T6 sequence: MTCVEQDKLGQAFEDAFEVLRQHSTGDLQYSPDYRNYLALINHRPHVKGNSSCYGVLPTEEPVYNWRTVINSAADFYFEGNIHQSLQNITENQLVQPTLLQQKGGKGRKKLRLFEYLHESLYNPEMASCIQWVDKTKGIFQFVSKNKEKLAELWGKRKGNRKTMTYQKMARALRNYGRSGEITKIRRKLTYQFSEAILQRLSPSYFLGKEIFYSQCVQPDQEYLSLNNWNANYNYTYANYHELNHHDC
In short, it runs like this: as §1

Another assay addresses ELF4 (Homo sapiens, UniProt Q99607 1-663). The method, boiled down: as §1
The target in another assay is T7, ELK4 (Homo sapiens, UniProt P28324-2 1-405).
T7 sequence: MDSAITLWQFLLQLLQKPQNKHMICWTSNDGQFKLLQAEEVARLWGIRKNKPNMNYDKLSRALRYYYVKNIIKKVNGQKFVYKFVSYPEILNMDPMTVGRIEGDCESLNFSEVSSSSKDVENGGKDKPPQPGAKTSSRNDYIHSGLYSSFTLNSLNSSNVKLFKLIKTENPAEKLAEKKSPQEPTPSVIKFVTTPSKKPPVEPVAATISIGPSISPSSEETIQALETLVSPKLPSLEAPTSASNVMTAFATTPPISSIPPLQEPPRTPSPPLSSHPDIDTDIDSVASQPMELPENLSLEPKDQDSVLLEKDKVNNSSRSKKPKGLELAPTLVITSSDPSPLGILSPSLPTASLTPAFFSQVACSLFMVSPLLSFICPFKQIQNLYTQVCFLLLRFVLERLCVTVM
The method, boiled down:
as §1

For a further assay, the target named is ETV1 (Homo sapiens, UniProt P50549 1-477). In short, it runs like this:
as §1

Another assay has as its target T8, ERF (Homo sapiens, UniProt P50548 1-548).
T8 sequence: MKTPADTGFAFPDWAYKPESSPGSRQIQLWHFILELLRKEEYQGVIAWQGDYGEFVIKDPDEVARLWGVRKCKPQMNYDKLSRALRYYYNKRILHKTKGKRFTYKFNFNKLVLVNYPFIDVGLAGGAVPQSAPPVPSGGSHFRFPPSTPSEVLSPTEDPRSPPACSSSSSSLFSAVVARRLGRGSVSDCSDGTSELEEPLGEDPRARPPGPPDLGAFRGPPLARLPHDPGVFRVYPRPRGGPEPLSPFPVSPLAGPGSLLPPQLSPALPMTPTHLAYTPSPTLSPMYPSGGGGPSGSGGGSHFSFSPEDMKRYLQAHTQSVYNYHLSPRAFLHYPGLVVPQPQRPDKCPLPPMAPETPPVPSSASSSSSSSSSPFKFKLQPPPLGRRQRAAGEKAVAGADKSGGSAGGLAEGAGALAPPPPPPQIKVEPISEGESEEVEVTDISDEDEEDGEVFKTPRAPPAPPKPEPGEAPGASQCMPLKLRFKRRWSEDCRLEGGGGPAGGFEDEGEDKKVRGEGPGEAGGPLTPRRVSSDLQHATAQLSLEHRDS
In short, it runs like this: as §1

In another assay the target is T9, ETV3L (Homo sapiens, UniProt Q6ZN32 1-361).
T9 sequence: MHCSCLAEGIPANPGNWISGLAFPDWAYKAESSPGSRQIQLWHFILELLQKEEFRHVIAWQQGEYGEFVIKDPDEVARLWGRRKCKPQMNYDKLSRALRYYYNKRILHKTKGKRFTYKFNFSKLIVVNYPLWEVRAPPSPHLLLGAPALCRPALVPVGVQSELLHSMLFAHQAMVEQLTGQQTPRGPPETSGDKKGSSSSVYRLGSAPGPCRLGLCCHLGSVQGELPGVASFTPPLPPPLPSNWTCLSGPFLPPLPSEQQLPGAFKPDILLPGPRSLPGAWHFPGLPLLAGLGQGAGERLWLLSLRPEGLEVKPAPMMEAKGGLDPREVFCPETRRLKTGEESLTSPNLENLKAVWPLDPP
The method, boiled down:
as §1

The next assay deals with T10, ETS2 (Homo sapiens, UniProt P15036 1-469).
T10 sequence: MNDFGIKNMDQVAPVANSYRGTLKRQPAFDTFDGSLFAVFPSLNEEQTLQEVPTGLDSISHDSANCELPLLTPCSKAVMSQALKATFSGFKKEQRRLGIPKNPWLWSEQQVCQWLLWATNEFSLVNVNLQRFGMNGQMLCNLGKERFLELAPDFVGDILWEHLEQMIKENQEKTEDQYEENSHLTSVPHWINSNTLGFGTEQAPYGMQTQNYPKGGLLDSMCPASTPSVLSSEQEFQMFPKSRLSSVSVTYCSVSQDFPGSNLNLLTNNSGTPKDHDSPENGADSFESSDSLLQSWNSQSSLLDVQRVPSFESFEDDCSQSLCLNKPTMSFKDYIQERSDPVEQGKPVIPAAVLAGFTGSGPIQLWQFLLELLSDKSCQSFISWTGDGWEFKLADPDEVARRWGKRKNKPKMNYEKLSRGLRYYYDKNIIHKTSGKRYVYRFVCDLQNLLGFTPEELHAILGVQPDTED
The method, boiled down:
as §1

A further assay has as its target T11, SPDEF (Homo sapiens, UniProt O95238 1-335).
T11 sequence: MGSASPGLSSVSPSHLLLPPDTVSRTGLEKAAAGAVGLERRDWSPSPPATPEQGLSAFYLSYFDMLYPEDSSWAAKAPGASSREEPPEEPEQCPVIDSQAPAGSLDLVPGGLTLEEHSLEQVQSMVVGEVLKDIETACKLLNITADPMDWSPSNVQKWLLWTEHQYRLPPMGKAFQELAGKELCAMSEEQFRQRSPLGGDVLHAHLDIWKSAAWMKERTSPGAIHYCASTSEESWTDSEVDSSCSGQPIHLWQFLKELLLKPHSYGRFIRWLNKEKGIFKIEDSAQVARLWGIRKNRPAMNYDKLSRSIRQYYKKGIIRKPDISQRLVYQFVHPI
In short, it runs like this: as §1

In the next assay the target is T12, ETV7 (Homo sapiens, UniProt Q9Y603 1-341).
T12 sequence: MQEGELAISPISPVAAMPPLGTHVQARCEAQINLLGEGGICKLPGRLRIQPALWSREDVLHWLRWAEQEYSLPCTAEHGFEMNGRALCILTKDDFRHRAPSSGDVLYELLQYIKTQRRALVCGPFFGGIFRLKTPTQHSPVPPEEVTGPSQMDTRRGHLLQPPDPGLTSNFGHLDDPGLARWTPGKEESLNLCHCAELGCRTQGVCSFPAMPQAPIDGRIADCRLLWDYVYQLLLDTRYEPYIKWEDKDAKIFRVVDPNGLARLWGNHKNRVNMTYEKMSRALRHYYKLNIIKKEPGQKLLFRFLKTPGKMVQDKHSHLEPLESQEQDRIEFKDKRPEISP
The method, boiled down: as §1

In the next assay the target is T13, ETV3 (Homo sapiens, UniProt P41162-2 1-143).
T13 sequence: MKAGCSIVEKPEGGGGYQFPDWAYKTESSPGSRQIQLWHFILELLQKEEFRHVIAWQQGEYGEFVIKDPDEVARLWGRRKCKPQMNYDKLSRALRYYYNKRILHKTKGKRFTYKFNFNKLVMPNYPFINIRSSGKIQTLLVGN
In short, it runs like this:
as §1

The next assay addresses ETV6 (Homo sapiens, UniProt P41212 1-452). In short, it runs like this:
as §1

Sequence of ETV5 (P41161 whole entry): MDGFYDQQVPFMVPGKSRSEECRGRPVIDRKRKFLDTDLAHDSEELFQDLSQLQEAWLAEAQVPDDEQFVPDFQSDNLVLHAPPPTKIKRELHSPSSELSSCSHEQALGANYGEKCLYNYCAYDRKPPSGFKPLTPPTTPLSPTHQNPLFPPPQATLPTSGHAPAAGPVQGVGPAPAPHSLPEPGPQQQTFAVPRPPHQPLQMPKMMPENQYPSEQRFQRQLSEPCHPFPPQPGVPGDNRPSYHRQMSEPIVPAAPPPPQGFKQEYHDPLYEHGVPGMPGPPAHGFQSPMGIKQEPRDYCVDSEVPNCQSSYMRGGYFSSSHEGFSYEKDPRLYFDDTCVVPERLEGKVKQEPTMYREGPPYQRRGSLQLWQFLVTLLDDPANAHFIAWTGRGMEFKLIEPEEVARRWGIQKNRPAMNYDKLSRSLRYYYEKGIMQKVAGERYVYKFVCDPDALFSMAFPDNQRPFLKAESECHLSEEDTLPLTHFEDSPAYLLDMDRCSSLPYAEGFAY
Sequence of ELF4 (Q99607 whole entry): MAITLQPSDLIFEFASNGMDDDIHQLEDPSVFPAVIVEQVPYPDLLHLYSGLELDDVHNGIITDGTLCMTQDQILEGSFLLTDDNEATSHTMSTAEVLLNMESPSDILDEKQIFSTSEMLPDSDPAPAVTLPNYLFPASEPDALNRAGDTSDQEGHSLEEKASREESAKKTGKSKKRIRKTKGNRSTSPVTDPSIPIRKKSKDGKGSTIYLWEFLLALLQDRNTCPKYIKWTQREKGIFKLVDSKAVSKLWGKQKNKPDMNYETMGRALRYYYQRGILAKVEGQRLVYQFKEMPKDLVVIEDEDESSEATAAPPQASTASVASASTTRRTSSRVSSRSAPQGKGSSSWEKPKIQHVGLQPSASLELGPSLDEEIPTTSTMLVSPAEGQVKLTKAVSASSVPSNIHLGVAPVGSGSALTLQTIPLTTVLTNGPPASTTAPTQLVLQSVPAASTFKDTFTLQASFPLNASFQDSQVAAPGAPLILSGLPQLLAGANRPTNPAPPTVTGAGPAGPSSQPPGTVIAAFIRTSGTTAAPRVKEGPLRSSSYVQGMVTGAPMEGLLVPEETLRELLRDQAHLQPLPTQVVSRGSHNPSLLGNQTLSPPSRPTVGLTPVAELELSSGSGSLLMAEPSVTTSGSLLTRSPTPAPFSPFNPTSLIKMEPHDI
Sequence of ETV1 (P50549 whole entry): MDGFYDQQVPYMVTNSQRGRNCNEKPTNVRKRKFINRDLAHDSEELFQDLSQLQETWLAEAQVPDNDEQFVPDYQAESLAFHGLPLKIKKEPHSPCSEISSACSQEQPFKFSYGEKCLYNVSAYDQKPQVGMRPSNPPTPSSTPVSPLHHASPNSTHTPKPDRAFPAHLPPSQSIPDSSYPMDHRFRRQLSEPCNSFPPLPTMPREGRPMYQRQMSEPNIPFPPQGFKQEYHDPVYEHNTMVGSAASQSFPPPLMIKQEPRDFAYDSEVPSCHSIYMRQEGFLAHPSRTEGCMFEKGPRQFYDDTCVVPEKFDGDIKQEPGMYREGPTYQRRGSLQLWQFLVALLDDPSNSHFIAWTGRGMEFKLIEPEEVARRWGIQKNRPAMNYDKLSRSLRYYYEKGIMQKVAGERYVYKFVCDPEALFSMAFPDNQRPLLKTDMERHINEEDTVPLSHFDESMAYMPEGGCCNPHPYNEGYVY
Sequence of ELF1 (P32519 whole entry): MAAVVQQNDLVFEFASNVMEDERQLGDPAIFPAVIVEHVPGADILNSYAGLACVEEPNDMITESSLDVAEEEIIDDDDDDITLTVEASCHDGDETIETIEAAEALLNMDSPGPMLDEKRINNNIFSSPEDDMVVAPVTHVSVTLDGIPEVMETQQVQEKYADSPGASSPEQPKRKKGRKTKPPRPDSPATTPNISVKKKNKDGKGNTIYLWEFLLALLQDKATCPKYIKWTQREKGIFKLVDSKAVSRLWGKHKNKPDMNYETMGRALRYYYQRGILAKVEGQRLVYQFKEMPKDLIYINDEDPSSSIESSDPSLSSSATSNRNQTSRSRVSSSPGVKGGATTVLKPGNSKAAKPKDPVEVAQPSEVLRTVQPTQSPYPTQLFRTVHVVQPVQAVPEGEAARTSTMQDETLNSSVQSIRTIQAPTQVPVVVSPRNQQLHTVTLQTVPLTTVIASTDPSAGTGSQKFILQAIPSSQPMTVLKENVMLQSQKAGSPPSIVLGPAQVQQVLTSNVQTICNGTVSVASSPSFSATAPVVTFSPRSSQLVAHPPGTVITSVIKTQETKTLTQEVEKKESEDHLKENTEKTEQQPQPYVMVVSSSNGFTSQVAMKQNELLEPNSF
Sequence of ETV6 (P41212 whole entry): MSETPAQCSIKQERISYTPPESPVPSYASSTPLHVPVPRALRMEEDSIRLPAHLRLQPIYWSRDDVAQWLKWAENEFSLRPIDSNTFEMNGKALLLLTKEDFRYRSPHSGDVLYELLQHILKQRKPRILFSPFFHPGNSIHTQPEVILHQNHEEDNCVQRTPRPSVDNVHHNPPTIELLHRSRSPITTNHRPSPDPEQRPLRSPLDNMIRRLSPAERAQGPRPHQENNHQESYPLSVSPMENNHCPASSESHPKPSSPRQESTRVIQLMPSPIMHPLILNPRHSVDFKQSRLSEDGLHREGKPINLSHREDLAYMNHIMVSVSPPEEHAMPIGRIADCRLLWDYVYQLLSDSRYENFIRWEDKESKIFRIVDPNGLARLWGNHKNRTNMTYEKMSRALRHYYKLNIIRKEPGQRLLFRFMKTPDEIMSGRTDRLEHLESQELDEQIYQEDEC

AGCACA: the binding signal in the assay with ELK1 is 1.01 fold enrichment (6-mer frequency, TF over GST control); in the assay with GABPA, 1.08 fold enrichment (6-mer frequency, TF over GST control); with ERG, 1.03 fold enrichment (6-mer frequency, TF over GST control); with ELF1 it was 1.06 fold enrichment (6-mer frequency, TF over GST control); with EHF it was 1.04 fold enrichment (6-mer frequency, TF over GST control); in the assay with ELK3, 1.06 fold enrichment (6-mer frequency, TF over GST control). Also, the binding signal is 1.07 fold enrichment (6-mer frequency, TF over GST control) in the assay with ETV5; 1.02 fold enrichment (6-mer frequency, TF over GST control) in the assay with SPIC; 1.08 fold enrichment (6-mer frequency, TF over GST control) with ELF4; 1.02 fold enrichment (6-mer frequency, TF over GST control) in the assay with ELK4; 1.02 fold enrichment (6-mer frequency, TF over GST control) with ETV1; 1.13 fold enrichment (6-mer frequency, TF over GST control) in the assay with ERF. Further, the binding signal with ETV3L is 1.14 fold enrichment (6-mer frequency, TF over GST control); in the assay with ETS2 it was 1.02 fold enrichment (6-mer frequency, TF over GST control); with SPDEF it was 1.07 fold enrichment (6-mer frequency, TF over GST control); with ETV7 it was 1.01 fold enrichment (6-mer frequency, TF over GST control); with ETV3, 1.05 fold enrichment (6-mer frequency, TF over GST control); with ETV6, 1.11 fold enrichment (6-mer frequency, TF over GST control).
